Screening results: PubChem BioAssay, National Center for Advancing Translational Sciences (NCATS)
Hits are enriched below; roughly 4.7% of the tested compounds scored in any of these assays.
TRHR enhancer = qHTS for Small Molecule Agonists and Allosteric Enhancers of Human TRH Receptor: Primary Screen for Enhancers; Thyrotropin-releasing hormone receptor (Homo sapiens), P34981; TRHR cells, fluo-8 calcium fluorescence, EC20 TRH enhancement; enhancement, % at 2 µM; 360,000 compounds, 0.66% hits; in the data active = enhancement above about 30%
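Enhancer read-out: after compound pinning and an initial kinetic agonist-mode read, an EC20 of TRH (10 nM final) was injected and fluo-8 calcium signal (Ex 480/Em 530) followed at 1 s/cycle for 100 cycles in TRHR-expressing cells.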
TRHR ag = qHTS for Small Molecule Agonists and Allosteric Enhancers of Human TRH Receptor: Primary Screen for Agonists. TRHR cells, calcium flux fluo-8, FDSS agonist mode. activation, % at 2 µM. 360,000 compounds, 0.18% hits. AID 493084, 2011
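Agonist-mode FDSS calcium read (Ex 480/Em 530, 1 s cycles) in 1536-well TRHR cells with fluo-8 dye, after 10-cycle baseline and 23 nL compound addition; TRH at EC20 (10 nM final) added afterwards for the enhancer phase.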
D1 ag = Allosteric Agonists of the Human D1 Dopamine Receptor: qHTS; activation, % at 2 µM; D(1A) dopamine receptor (Homo sapiens), P21728; HEK293 T-REx D1 cells, calcium flux, agonist mode; 360,000 compounds, 1% hits; AID 504660, 2011
Target sequence (P21728 whole entry, looked up): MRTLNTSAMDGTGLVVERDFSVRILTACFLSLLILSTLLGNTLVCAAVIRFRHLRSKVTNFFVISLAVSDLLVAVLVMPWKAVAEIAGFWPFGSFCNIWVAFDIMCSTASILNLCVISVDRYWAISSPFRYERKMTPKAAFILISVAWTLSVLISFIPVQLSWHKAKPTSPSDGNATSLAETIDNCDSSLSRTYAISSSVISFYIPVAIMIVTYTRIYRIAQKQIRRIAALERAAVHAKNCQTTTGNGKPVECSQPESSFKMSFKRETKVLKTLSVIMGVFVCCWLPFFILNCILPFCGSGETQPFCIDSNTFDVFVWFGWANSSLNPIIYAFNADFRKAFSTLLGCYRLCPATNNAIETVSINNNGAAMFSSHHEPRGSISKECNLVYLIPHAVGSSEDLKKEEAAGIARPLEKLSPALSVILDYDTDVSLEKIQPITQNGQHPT
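Tetracycline-induced HEK293 TREx D1 cells, force-coupled to calcium signalling, were dye-loaded with a no-wash calcium kit. Compound was pin-added after a 10 s baseline. Fluorescence was read kinetically at 1 cycle/s for 180 s, with calcium rises flagged as agonism.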
D1 antagonist = Antagonist of Human D 1 Dopamine Receptor: qHTS | D(1A) dopamine receptor (Homo sapiens), P21728 | HEK293 TREx D1 cells, calcium flux, dopamine EC80; active compounds read low | 360,000 compounds, 3.2% hits | activity change, negative = inhibition, % at 10 µM; in the data active = activity change below about -30%
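After overnight tetracycline induction at 30 C, force-coupled D1 HEK293 cells took up a no-wash calcium dye at room temperature. Compounds were added and monitored 180 s, and the response to EC80 dopamine was then recorded.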
D1 PAM = Potentiators of Human D1 Dopamine Receptor: qHTS | HEK293 TREx D1 cells, calcium flux, dopamine EC20 potentiation | AID 504651, 2011 | 360,000 compounds, 0.036% hits | D(1A) dopamine receptor (Homo sapiens), P21728 | potentiation, % at 10 µM; in the data active = potentiation above about 30%
Hits are given with their value; i = inactive; nt = not tested or not shown. Cut-off read from the data, not from the text of the source, unless noted: active = activation above about 30%; inactive = the rest.

SMILES | TRHR enhancer | TRHR ag | D1 ag | D1 antagonist | D1 PAM
Cn1c(=O)c2c(nc(SCC(=O)NCc3ccc4c(c3)OCO4)n2Cc2ccc(F)cc2)n(C)c1=O | i | i | i | -36.8 | i
O=[N+]([O-])c1ccccc1CNc1ccc(F)c(Cl)c1 | i | i | i | i | i
CCCc1cc(=O)[nH]c(NCc2ccc(Cl)cc2)n1 | i | i | i | i | i
O=C(Nc1ccc(Oc2ccc(C(F)(F)F)cn2)c(Cl)c1)C1CC1 | i | i | i | -32 | i
Cc1ccc2cc(C#N)c(SCC(=O)NCC3CCCO3)nc2c1 (stereo not drawn) | i | i | i | i | i
Cc1ccc(C)c(N2CCN(C(=O)c3cnc4c(-c5ccccc5)c(C)nn4c3C)CC2)c1 | i | i | i | i | i
O=[N+]([O-])c1ccc(-c2ccc(/C=N/Nc3nc(N4CCCC4)nc(N4CCCC4)n3)o2)cc1 | i | i | 76 | i | i
Cc1ccc(S(=O)(=O)NC(=O)COc2cc(C)ccc2C(C)C)cc1 | i | i | i | -44 | i
Cc1ccc(C(=O)c2oc3ccccc3c2NC(=O)COc2ccc(Cl)c(C)c2)cc1 | i | i | i | i | i
Cc1c(C)n(Cc2ccccc2)c2ccc(C(=O)NCc3ccco3)cc12 | i | i | i | -70.3 | i
COc1ccc(Cn2c(=O)c3oc4ccccc4c3n(Cc3cccc(C(F)(F)F)c3)c2=O)cc1 | i | i | i | i | i
COc1cccc(C(C)NC(=O)C2CCCC2)c1 (stereo not drawn) | i | i | i | i | i
CCc1cccc(NC(=O)Cn2nc(C)c3sc4ccccc4c3c2=O)c1 | i | i | i | -42.3 | i
Cc1cc2nc(-c3ccc(SCc4ccc(C#N)cc4)nc3)[nH]c2cc1C | i | i | i | -42.9 | i
O=C(c1ccccc1)c1ccc(N2CCNCC2)cc1 | i | i | i | -74.5 | i
CC(=O)N1CCC(O)(c2cccc(C(F)(F)F)c2)CC1 | i | i | i | i | i
CCS(=O)(=O)c1ncc(N(Cc2ccccc2)Cc2ccco2)c(C(=O)Nc2ccc(C)c(C)c2)n1 | i | i | i | i | i
COCCNC(=O)CN(Cc1ccc2c(c1)OCO2)C(=O)CCC(=O)Nc1nccs1 | i | i | i | i | i
CCc1ccccc1NC(=O)c1ccc(Cn2cc([N+](=O)[O-])cn2)cc1 | i | i | 38 | i | i
Cc1[nH]n(-c2ccccc2)c(=O)c1N=Nc1ccc2c(c1)OCO2 | i | i | i | -35 | i
O=C(Cn1c(=O)n(-c2ccccc2Cl)c(=O)c2sc3ccccc3c21)NC1CCCCC1 | i | i | 39 | i | i
Cc1cc(N2CCN(C)CC2)nc2ccc(NC(=S)N3CCN(c4cccc(Cl)c4)CC3)cc12 | i | i | i | i | i
Cc1nc2ccccn2c1C(=O)NC1CCCc2ccccc21 (stereo not drawn) | i | i | i | -34 | i
CCOC(=O)C1(CCOc2ccccc2)CCN(Cc2ccc3c(c2)OCCO3)CC1 | i | i | i | -43 | i
CCc1ccc(C(=O)C(C)OC(=O)Cc2n[nH]c(=O)c3ccccc23)cc1 (stereo not drawn) | i | i | i | i | 30.6
SMILES | TRHR enhancer | TRHR ag | D1 ag | D1 antagonist | D1 PAM
Cc1ccc(N2CCN(C(=O)c3cn(C)c4ccc(S(=O)(=O)N5CCCC5)cc4c3=O)CC2C)cc1 (stereo not drawn) | i | i | i | -82 | i
CCOC(=O)c1cc(CC)sc1NC(=O)COC(=O)c1cnccn1 | i | i | i | i | i
Cc1ccccc1NCC(=O)N/N=C/c1ccc([N+](=O)[O-])cc1 | i | i | i | -43 | i
NNC(=O)c1nc(-c2ccccc2)cc(-c2ccccc2)n1 | i | i | i | i | i
COc1ccc(S(=O)(=O)NCCc2sc(-c3cccnc3)nc2C)c(F)c1 | i | i | i | i | i
CC(C)c1nccn1CCC(=O)O | i | i | i | -44 | i
CCN(CC)CCNC(=O)c1ccc(NC(=O)c2ccc(COc3ccccc3)cc2)cc1 | i | i | i | i | i
COc1ccc(N(C)S(=O)(=O)c2cccc(C(=O)Nc3ccc(OC)nc3)c2)cc1 | i | i | i | i | i
O=c1cc(-c2ccc(F)cc2)nc(SCc2nc(-c3cccc(C(F)(F)F)c3)no2)[nH]1 | i | i | i | i | i
FC(F)(F)c1cccc(N2CCN(C(=S)NC3CCCC3)CC2)c1 | i | i | i | i | i
O=C(O)CCNC(=O)CCCn1nnc2ccccc2c1=O | i | i | i | -43 | i
COc1cccc(/C=C/C(=C2/C(=O)N(c3ccccc3)N=C2C)c2ccc(Br)cc2)c1OC | i | i | i | -85 | i
Cc1ccc(S(=O)(=O)N2CCC(=O)N(C(COC(=O)Nc3ccccc3)Cc3ccccc3)CC2)cc1 (stereo not drawn) | i | i | i | i | i
COc1ccc(C)cc1N/C(N)=N/c1nc(C)cc(C)n1 | i | i | i | -74.5 | i
CCc1ccc(N/C(SC)=C(/C#N)C(N)=O)cc1 | i | i | i | i | i
N#C/C(=C\C1CC=CCC1)c1nc2ccccc2[nH]1 (stereo not drawn) | i | i | i | -35 | i
Cc1[nH]c2ccc(F)cc2c1CCN(Cc1ccco1)C(=S)NC(C)(C)C | i | i | i | -43 | i
CCCc1c(C)c2ccccc2[nH]c1=O | 41 | i | i | i | i
COc1cc(CN(C(=O)COc2ccc(Cl)cc2)c2ccccn2)cc(OC)c1OC | i | i | i | i | i
Fc1ccc(-n2cc(-c3ccccc3)c3c(=S)nc[nH]c32)cc1 | i | i | i | -41 | i
Cc1ccsc1/C=N\NC(=O)c1cc(C(C)(C)C)[nH]n1 | i | i | i | -38.7 | i
COc1ccc2c(c1)O/C(=C\c1ccccc1C)C2=O | i | i | i | i | i
CC1CCCN(CC(O)COc2ccc(Cl)cc2)C1 (stereo not drawn) | i | i | i | i | i
Cc1cc(C)c(OCC(=O)OCC(=O)NC2CCC(C)CC2)c(C)c1 (stereo not drawn) | i | i | i | i | i
Cc1ccnc2nc(C(=O)OCCOc3ccc(F)cc3)nn12 | i | i | i | i | i
CN1CCC(Oc2ccccc2Sc2ccc(C(F)(F)F)cc2)CC1 | i | i | 52 | -58 | i
Cc1cc(Cl)ccc1Oc1nccc(N(C)C)c1C#N | i | i | i | -37 | i
Cc1cc(C)n(C2CC(=O)N(c3cc(Cl)cc(Cl)c3)C2=O)n1 (stereo not drawn) | i | i | i | i | i
